The source of these data is article PMC11006913.

Assay in all cases: PBM; 200 nM protein, PBS
Settings in all cases: dsDNA, one strand shown

Assay [1] has as its target HESX1 (Homo sapiens, UniProt Q9UBX0 95-180, R165K).
The target of assay [2] is SHOX (Homo sapiens, UniProt O15266 103-189).
In assay [3] the target is ALX4 (Homo sapiens, UniProt Q9H161 200-286, Q225E).
Assay [4] has as its target HESX1 (Homo sapiens, UniProt Q9UBX0 95-180).
Assay [5] deals with MSX2 (Homo sapiens, UniProt P35548 130-214, R199I).
The target in assay [6] is ALX1 (Homo sapiens, UniProt Q15699 118-204, L144V).
In assay [7] the target is ALX3 (Homo sapiens, UniProt O95076 139-225, N203Q).
Assay [8] addresses SHOX (Homo sapiens, UniProt O15266 103-189, R173C).
The target in assay [9] is ALX1 (Homo sapiens, UniProt Q15699 118-204, L144R).
The target of assay [10] is ALX3 (Homo sapiens, UniProt O95076 139-225).
Assay [11] deals with PROP1 (Homo sapiens, UniProt O75360 56-141).
The target in assay [12] is HESX1 (Homo sapiens, UniProt Q9UBX0 95-180, R109Q).
Assay [13] concerns the target PROP1 (Homo sapiens, UniProt O75360 56-141, R99H).
Assay [14] addresses ALX3 (Homo sapiens, UniProt O95076 139-225, L168Q).
The target in assay [15] is HESX1 (Homo sapiens, UniProt Q9UBX0 95-180, P111T).
Assay [16] deals with ALX3 (Homo sapiens, UniProt O95076 139-225, L168V).
The target of assay [17] is PROP1 (Homo sapiens, UniProt O75360 56-141, F88S).
Assay [18] addresses HESX1 (Homo sapiens, UniProt Q9UBX0 95-180, F115L).
For assay [19], the target named is ALX1 (Homo sapiens, UniProt Q15699 118-204).
The target of assay [20] is ALX3 (Homo sapiens, UniProt O95076 139-225, N203S).
Sequence of ALX3 (Homo sapiens, UniProt O95076 139-225, N203S) (O95076 139-225 N203S): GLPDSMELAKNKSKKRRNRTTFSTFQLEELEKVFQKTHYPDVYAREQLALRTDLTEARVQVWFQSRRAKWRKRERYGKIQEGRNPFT

Sequence of HESX1 (Homo sapiens, UniProt Q9UBX0 95-180, P111T) (Q9UBX0 95-180 P111T): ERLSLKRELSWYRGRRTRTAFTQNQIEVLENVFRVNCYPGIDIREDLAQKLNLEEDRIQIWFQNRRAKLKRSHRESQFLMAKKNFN
Sequence of ALX1 (Homo sapiens, UniProt Q15699 118-204, L144V) (Q15699 118-204 L144V): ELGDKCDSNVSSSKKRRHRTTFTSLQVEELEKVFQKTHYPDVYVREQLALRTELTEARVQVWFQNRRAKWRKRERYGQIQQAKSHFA
Sequence of HESX1 (Homo sapiens, UniProt Q9UBX0 95-180, R165K) (Q9UBX0 95-180 R165K): as the sequence (Q9UBX0 95-180 P111T) above, with T17P, R71K counted along it
Sequence of PROP1 (Homo sapiens, UniProt O75360 56-141, F88S) (O75360 56-141 F88S): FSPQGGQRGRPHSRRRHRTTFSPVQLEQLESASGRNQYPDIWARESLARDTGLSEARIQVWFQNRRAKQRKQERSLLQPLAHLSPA
Sequence of HESX1 (Homo sapiens, UniProt Q9UBX0 95-180, F115L) (Q9UBX0 95-180 F115L): as the sequence (Q9UBX0 95-180 P111T) above, with T17P, F21L counted along it
Sequence of PROP1 (Homo sapiens, UniProt O75360 56-141) (O75360 56-141): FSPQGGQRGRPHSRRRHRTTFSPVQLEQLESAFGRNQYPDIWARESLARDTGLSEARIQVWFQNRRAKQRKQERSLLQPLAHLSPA
Sequence of ALX1 (Homo sapiens, UniProt Q15699 118-204, L144R) (Q15699 118-204 L144R): as the sequence (Q15699 118-204 L144V) above, with V27R counted along it
Sequence of SHOX (Homo sapiens, UniProt O15266 103-189) (O15266 103-189): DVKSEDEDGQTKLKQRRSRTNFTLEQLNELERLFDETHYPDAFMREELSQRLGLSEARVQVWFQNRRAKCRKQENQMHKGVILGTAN
Sequence of SHOX (Homo sapiens, UniProt O15266 103-189, R173C) (O15266 103-189 R173C): as the sequence (O15266 103-189) above, with R71C counted along it
Sequence of ALX3 (Homo sapiens, UniProt O95076 139-225, L168Q) (O95076 139-225 L168Q): as the sequence (O95076 139-225 N203S) above, with L30Q, S65N counted along it
Sequence of ALX3 (Homo sapiens, UniProt O95076 139-225) (O95076 139-225): as the sequence (O95076 139-225 N203S) above, with S65N counted along it
Sequence of ALX4 (Q9H161 200-286 Q225E): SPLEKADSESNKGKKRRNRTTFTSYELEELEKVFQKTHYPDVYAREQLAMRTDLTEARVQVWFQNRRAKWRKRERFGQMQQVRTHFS
Sequence of HESX1 (Homo sapiens, UniProt Q9UBX0 95-180) (Q9UBX0 95-180): as the sequence (Q9UBX0 95-180 P111T) above, with T17P counted along it
Sequence of ALX3 (Homo sapiens, UniProt O95076 139-225, N203Q) (O95076 139-225 N203Q): as the sequence (O95076 139-225 N203S) above, with S65Q counted along it
Sequence of MSX2 (P35548 130-214 R199I): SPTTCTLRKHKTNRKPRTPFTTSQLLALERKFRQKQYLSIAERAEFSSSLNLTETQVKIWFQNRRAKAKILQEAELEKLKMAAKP
Sequence of HESX1 (Homo sapiens, UniProt Q9UBX0 95-180, R109Q) (Q9UBX0 95-180 R109Q): as the sequence (Q9UBX0 95-180 P111T) above, with R15Q, T17P counted along it
Sequence of ALX1 (Homo sapiens, UniProt Q15699 118-204) (Q15699 118-204): as the sequence (Q15699 118-204 L144V) above, with V27L counted along it
Sequence of PROP1 (Homo sapiens, UniProt O75360 56-141, R99H) (O75360 56-141 R99H): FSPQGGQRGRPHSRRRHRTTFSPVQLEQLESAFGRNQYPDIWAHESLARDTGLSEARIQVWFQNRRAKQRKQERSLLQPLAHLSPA
Sequence of ALX3 (Homo sapiens, UniProt O95076 139-225, L168V) (O95076 139-225 L168V): as the sequence (O95076 139-225 N203S) above, with L30V, S65N counted along it

For the sequence AGCAATTA, the binding signal in [1] was 12.6 upbm affinity estimate (log intensity, higher = more binding, comparable within an allelic series); in assay [2], 11.9 upbm affinity estimate (log intensity, higher = more binding, comparable within an allelic series); in assay [3], 13 upbm affinity estimate (log intensity, higher = more binding, comparable within an allelic series); in assay [4], 12.7 upbm affinity estimate (log intensity, higher = more binding, comparable within an allelic series); in assay [5], 13.2 upbm affinity estimate (log intensity, higher = more binding, comparable within an allelic series); in [6], 11.6 upbm affinity estimate (log intensity, higher = more binding, comparable within an allelic series). Also, the binding signal in assay [7] is 8.32 upbm affinity estimate (log intensity, higher = more binding, comparable within an allelic series); in [8] it was 9.41 upbm affinity estimate (log intensity, higher = more binding, comparable within an allelic series); in assay [9] it was 11.3 upbm affinity estimate (log intensity, higher = more binding, comparable within an allelic series); in assay [10], 12.4 upbm affinity estimate (log intensity, higher = more binding, comparable within an allelic series); in [11], 11.4 upbm affinity estimate (log intensity, higher = more binding, comparable within an allelic series); in assay [12], 9.19 upbm affinity estimate (log intensity, higher = more binding, comparable within an allelic series). For the same sequence, the binding signal in assay [13] was 11.4 upbm affinity estimate (log intensity, higher = more binding, comparable within an allelic series); in [14], 10.5 upbm affinity estimate (log intensity, higher = more binding, comparable within an allelic series); in assay [15], 11.1 upbm affinity estimate (log intensity, higher = more binding, comparable within an allelic series); in assay [16], 9.97 upbm affinity estimate (log intensity, higher = more binding, comparable within an allelic series); in [17] it was 7.59 upbm affinity estimate (log intensity, higher = more binding, comparable within an allelic series); in assay [18] it was 7.88 upbm affinity estimate (log intensity, higher = more binding, comparable within an allelic series). Moreover, the binding signal in assay [19] was 12.2 upbm affinity estimate (log intensity, higher = more binding, comparable within an allelic series); in assay [20], 8.41 upbm affinity estimate (log intensity, higher = more binding, comparable within an allelic series).

For the sequence CCCCGGCG, the binding signal was 6.58 upbm affinity estimate (log intensity, higher = more binding, comparable within an allelic series) in [1]; 6.85 upbm affinity estimate (log intensity, higher = more binding, comparable within an allelic series) in assay [2]; 6.57 upbm affinity estimate (log intensity, higher = more binding, comparable within an allelic series) in assay [4]; 7.82 upbm affinity estimate (log intensity, higher = more binding, comparable within an allelic series) in assay [7]; 7.05 upbm affinity estimate (log intensity, higher = more binding, comparable within an allelic series) in assay [8]; 7.76 upbm affinity estimate (log intensity, higher = more binding, comparable within an allelic series) in [10]. The binding signal is 6.61 upbm affinity estimate (log intensity, higher = more binding, comparable within an allelic series) in [12]; 7.73 upbm affinity estimate (log intensity, higher = more binding, comparable within an allelic series) in [14]; 6.61 upbm affinity estimate (log intensity, higher = more binding, comparable within an allelic series) in assay [15]; 7.68 upbm affinity estimate (log intensity, higher = more binding, comparable within an allelic series) in assay [16]; 6.51 upbm affinity estimate (log intensity, higher = more binding, comparable within an allelic series) in [18]; 7.81 upbm affinity estimate (log intensity, higher = more binding, comparable within an allelic series) in assay [20].

On to AAATTAAT, for which the binding signal in [1] was 11.7 upbm affinity estimate (log intensity, higher = more binding, comparable within an allelic series); in assay [2], 11.9 upbm affinity estimate (log intensity, higher = more binding, comparable within an allelic series); in assay [3], 13.3 upbm affinity estimate (log intensity, higher = more binding, comparable within an allelic series); in [4], 11.5 upbm affinity estimate (log intensity, higher = more binding, comparable within an allelic series); in assay [5], 12.2 upbm affinity estimate (log intensity, higher = more binding, comparable within an allelic series); in assay [6], 11.9 upbm affinity estimate (log intensity, higher = more binding, comparable within an allelic series). The binding signal in assay [7] is 8.56 upbm affinity estimate (log intensity, higher = more binding, comparable within an allelic series); in assay [8], 9.34 upbm affinity estimate (log intensity, higher = more binding, comparable within an allelic series); in [9], 11.6 upbm affinity estimate (log intensity, higher = more binding, comparable within an allelic series); in [10], 12.5 upbm affinity estimate (log intensity, higher = more binding, comparable within an allelic series); in assay [11], 11.2 upbm affinity estimate (log intensity, higher = more binding, comparable within an allelic series); in assay [12], 8.9 upbm affinity estimate (log intensity, higher = more binding, comparable within an allelic series). Further, the binding signal was 10.9 upbm affinity estimate (log intensity, higher = more binding, comparable within an allelic series) in assay [13]; 10.6 upbm affinity estimate (log intensity, higher = more binding, comparable within an allelic series) in assay [14]; 10.4 upbm affinity estimate (log intensity, higher = more binding, comparable within an allelic series) in assay [15]; 10 upbm affinity estimate (log intensity, higher = more binding, comparable within an allelic series) in [16]; 7.7 upbm affinity estimate (log intensity, higher = more binding, comparable within an allelic series) in assay [17]; 7.97 upbm affinity estimate (log intensity, higher = more binding, comparable within an allelic series) in assay [18]. The binding signal in assay [19] was 12.5 upbm affinity estimate (log intensity, higher = more binding, comparable within an allelic series); in assay [20], 8.72 upbm affinity estimate (log intensity, higher = more binding, comparable within an allelic series).

For GTCAATTA, the binding signal in [1] is 13.1 upbm affinity estimate (log intensity, higher = more binding, comparable within an allelic series); in assay [2] it was 12.4 upbm affinity estimate (log intensity, higher = more binding, comparable within an allelic series); in assay [3], 13.4 upbm affinity estimate (log intensity, higher = more binding, comparable within an allelic series); in assay [4], 13.1 upbm affinity estimate (log intensity, higher = more binding, comparable within an allelic series); in assay [5], 12.6 upbm affinity estimate (log intensity, higher = more binding, comparable within an allelic series); in [6], 11.8 upbm affinity estimate (log intensity, higher = more binding, comparable within an allelic series). The binding signal in assay [7] is 8.23 upbm affinity estimate (log intensity, higher = more binding, comparable within an allelic series); in [8] it was 9.5 upbm affinity estimate (log intensity, higher = more binding, comparable within an allelic series); in [9], 11.4 upbm affinity estimate (log intensity, higher = more binding, comparable within an allelic series); in [10], 12.5 upbm affinity estimate (log intensity, higher = more binding, comparable within an allelic series); in [11] it was 11.4 upbm affinity estimate (log intensity, higher = more binding, comparable within an allelic series); in assay [12] it was 9.32 upbm affinity estimate (log intensity, higher = more binding, comparable within an allelic series). Moreover, the binding signal was 11.8 upbm affinity estimate (log intensity, higher = more binding, comparable within an allelic series) in assay [13]; 10.7 upbm affinity estimate (log intensity, higher = more binding, comparable within an allelic series) in [14]; 11.6 upbm affinity estimate (log intensity, higher = more binding, comparable within an allelic series) in assay [15]; 10.1 upbm affinity estimate (log intensity, higher = more binding, comparable within an allelic series) in [16]; 7.62 upbm affinity estimate (log intensity, higher = more binding, comparable within an allelic series) in assay [17]; 7.69 upbm affinity estimate (log intensity, higher = more binding, comparable within an allelic series) in assay [18]. Also, the binding signal is 12.4 upbm affinity estimate (log intensity, higher = more binding, comparable within an allelic series) in assay [19] and 8.41 upbm affinity estimate (log intensity, higher = more binding, comparable within an allelic series) in assay [20].

In the case of GCAAGGGC, the binding signal was 6.38 upbm affinity estimate (log intensity, higher = more binding, comparable within an allelic series) in [1]; 6.38 upbm affinity estimate (log intensity, higher = more binding, comparable within an allelic series) in assay [4]; 6.49 upbm affinity estimate (log intensity, higher = more binding, comparable within an allelic series) in assay [12]; 6.49 upbm affinity estimate (log intensity, higher = more binding, comparable within an allelic series) in [15]; 6.53 upbm affinity estimate (log intensity, higher = more binding, comparable within an allelic series) in assay [18].
